{"source": "PubChem BioAssay AID588727", "about": "(Southern Research Specialized Biocontainment Screening …, 2011)", "note": "Among all 350,000 compounds or so, about 450 (0.13%) were called active. The rule behind the calls is not given here. Not all results are given here. Results with a measured potency or affinity are listed apart. Where a SMILES comes first, the peptide text is derived from it. The star is where a group is joined. CH2Cl = ClC*"}
{"experiment": "inhibitors of VEEV TC-83 cytopathic effect, confirmation, Vero cells (AID 588727)", "settings": "VEEV TC-83 cytopathic effect inhibition, at 20 µM; stronger effect = higher value unless noted"}
{"smiles": "COC(=O)C(O)(c1ccc(N(C)C(=O)c2ccc(Cl)c(Cl)c2)cc1)C(F)(F)F", "note": "(stereo unspecified)", "inhibition": "0.88% (inactive)"}
{"smiles": "CCOC(=O)c1c(S(=O)(=O)N2c3ccccc3CC2C)c(C)n(C)c1C", "note": "(stereo unspecified)", "inhibition": "inactive"}
{"smiles": "Cc1c(NC(=O)c2ccc(Br)s2)c(=O)n(-c2ccccc2)n1C", "inhibition": "0.26% (inactive)"}
{"smiles": "O=C(N[C@@H](Cc1ccccc1)C(=O)CCl)OCc1ccccc1", "inhibition": "8.46% (inactive)"}
{"smiles": "CC(=O)NC(CC(C)C)C(=O)NC(Cc1ccccc1)C(=O)CCl", "note": "(stereo not drawn) (Ac-Leu-Phe-CH2Cl; configuration not given here)", "inhibition": "6.56% (inactive)"}
{"smiles": "Cc1nc(-c2ccc(Cl)cc2)sc1C1(C)CC(c2cccc(F)c2)=NO1", "note": "(stereo unspecified)", "inhibition": "2.59% (inactive)"}
{"smiles": "C[C@]12CCC(O)CC1CCC1C2CC[C@]2(C)C(c3cc(C(F)(F)F)n[nH]3)CCC12", "note": "(stereo partly specified)", "inhibition": "inactive"}
{"smiles": "CN(C)CCNC(=O)c1ccccc1-c1cc2ccccc2c(=O)o1", "inhibition": "0.53% (inactive)"}
{"smiles": "COc1ccc(C(=O)Nc2cc3c(cc2OC)CCCC3)cc1Br", "inhibition": "1.28% (inactive)"}
{"smiles": "COc1cc2c(cc1NC(=O)c1cccc(F)c1)CCCC2", "inhibition": "0.61% (inactive)"}
{"smiles": "CCOc1ccc(NC(=O)CN(C)C(=O)CCc2nc3ccccc3c(=O)[nH]2)cc1OCC", "inhibition": "inactive"}
{"smiles": "CC1(C)Cc2cccc(OCC(=O)Nc3nccs3)c2O1", "inhibition": "7.27% (inactive)"}
{"smiles": "CC1(C)Cc2cccc(OCC(=O)Nc3cccnc3)c2O1", "inhibition": "7.7% (inactive)"}
{"smiles": "CCCC(=O)C1C(=O)CC(CC(C)SCC)CC1=O", "note": "(stereo unspecified)", "inhibition": "0.43% (inactive)"}
{"smiles": "O=C1/C(=C/c2cccnc2)Oc2cc(OS(=O)(=O)c3ccc(F)cc3)ccc21", "inhibition": "0.87% (inactive)"}
{"smiles": "CCc1c(C(=O)NC2CCCCC2)[nH]c(C)c1C(C)=O", "inhibition": "inactive"}
{"smiles": "CC(=O)c1c(C)[nH]c(C(=O)NC2CCSc3ccccc32)c1C", "note": "(stereo unspecified)", "inhibition": "4.81% (inactive)"}
{"smiles": "COc1ccc(N2C(=O)CC(N3CCN(c4ccc(Cl)cc4)CC3)C2=O)cc1", "note": "(stereo unspecified)", "inhibition": "0.34% (inactive)"}
{"smiles": "O=C(Cc1coc2ccc3ccccc3c12)Nc1nccs1", "inhibition": "2.66% (inactive)"}
{"smiles": "Cc1cc2occ(CC(=O)Nc3nnc(C4CC4)s3)c2cc1C", "inhibition": "0.7% (inactive)"}
{"smiles": "CCC(CC)c1nnc(NC(=O)Cc2c[nH]c3ccccc23)s1", "inhibition": "3.52% (inactive)"}
{"smiles": "CCc1nnc(NC(=O)Cc2c[nH]c3ccccc23)s1", "inhibition": "0.4% (inactive)"}
{"smiles": "CC(=O)c1cccc(N=Cc2c(O)c3ccccc3oc2=O)c1", "inhibition": "8.95% (inactive)"}
{"smiles": "Cc1[nH]c2ccccc2c1C(C[N+](=O)[O-])c1ccco1", "note": "(stereo unspecified)", "inhibition": "1.43% (inactive)"}
{"smiles": "COc1cc(S(=O)(=O)N2CCN(C)CC2)c(OC)cc1Cl", "inhibition": "inactive"}
{"smiles": "COCCC(=O)NC12CC3CC(CC(C3)C1)C2", "inhibition": "inactive"}
{"smiles": "O=C(CNCCO)NC12CC3CC(CC(C3)C1)C2", "inhibition": "2.6% (inactive)"}
{"smiles": "Oc1ccc(Cl)cc1N=Nc1ccccc1", "inhibition": "inactive"}
{"smiles": "Oc1ccc(N=Nc2n[nH]c(-c3ccc(Cl)cc3)n2)cc1", "inhibition": "1.16% (inactive)"}
{"smiles": "COc1ccccc1-c1n[nH]c(=S)o1", "inhibition": "0.85% (inactive)"}
{"smiles": "COC(=O)Nc1ccc(S(=O)(=O)N2CCCc3ccccc32)cc1", "inhibition": "inactive"}
{"smiles": "CC(=O)Nc1ccc(S(=O)(=O)N2CCCc3ccccc32)cc1", "inhibition": "inactive"}
{"smiles": "O=C(O)c1ccc(Sc2ccccn2)c([N+](=O)[O-])c1", "inhibition": "0.39% (inactive)"}
{"smiles": "N/C(CS(=O)(=O)c1ccccc1)=N\\OC(=O)c1ccc(F)cc1", "inhibition": "1.85% (inactive)"}
{"smiles": "c1ccc(Oc2nc(NCc3ccco3)nc(NCc3ccco3)n2)cc1", "inhibition": "4.2% (inactive)"}
{"smiles": "Cc1ccc(NS(=O)(=O)c2cccc3cccnc23)c(Cl)c1", "inhibition": "1.97% (inactive)"}
{"smiles": "Cc1ccc(S(=O)(=O)Nc2cccc3cccnc23)cc1", "inhibition": "5.25% (inactive)"}
{"smiles": "O=S1(=O)N=C2CCCCCN2C(c2ccc(Cl)cc2)N1", "note": "(stereo unspecified)", "inhibition": "0.81% (inactive)"}
{"smiles": "CCCCN1C(Nc2ccccc2)=NC[C@@H]1C", "inhibition": "0.29% (inactive)"}
{"smiles": "COc1ccc(C(C(=O)NC2CCCC2)N(C(=O)c2ccco2)c2ccc(OC)c(OC)c2)cc1", "note": "(stereo unspecified)", "inhibition": "0.66% (inactive)"}
{"smiles": "CC(C)NC(=O)N(C)C[C@@H]1Oc2c(NS(=O)(=O)c3ccccc3)cccc2C(=O)N([C@@H](C)CO)C[C@@H]1C", "inhibition": "0.31% (inactive)"}
{"smiles": "COc1ccc(/C=C/c2nc3ccccc3c(=O)o2)cc1", "inhibition": "3.84% (inactive)"}
{"smiles": "O=c1nc(/C=C/c2ccc(O)c(O)c2)oc2ccccc12", "inhibition": "1.28% (inactive)"}
{"smiles": "O=C1NC(=O)c2cc(NC(=O)c3cccc4ccccc34)ccc21", "inhibition": "2.09% (inactive)"}
{"smiles": "CC12CCC(=O)CC1CCC1C2CCC2(C)C1CCC2(O)C(=O)CO", "note": "(stereo unspecified)", "inhibition": "10.6% (inactive)"}
{"smiles": "C[C@]1(O)CCC2C3CC[C@@H]4CC(=O)CC[C@]4(C)C3CC[C@@]21C", "note": "(stereo partly specified)", "inhibition": "inactive"}
{"smiles": "Cn1cc(CN2CCC(CO)CC2)c(-c2ccc(Oc3ccccc3)cc2)n1", "inhibition": "0.54% (inactive)"}
{"smiles": "Cn1cc(CN2CCC(O)CC2)c(-c2ccc(Oc3ccccc3)cc2)n1", "inhibition": "1.33% (inactive)"}
{"smiles": "COc1cccc(CN2CC(C(=O)NCCCn3ccnc3C)CCC2=O)c1", "note": "(stereo unspecified)", "inhibition": "0.67% (inactive)"}
{"smiles": "CC(C)c1nnc(SCC(=O)N2CCc3ccccc32)n1N", "inhibition": "inactive"}
{"smiles": "C/C(=N\\NC(=O)c1c(C)nc2ccccn12)c1cccc([N+](=O)[O-])c1", "inhibition": "0.31% (inactive)"}
{"smiles": "COc1ccc(/C=C/C(=O)c2c(C)nc3ccccn23)cc1", "inhibition": "5.86% (inactive)"}
{"smiles": "Cc1ccc(S(=O)(=O)NNC(=O)c2sc(NS(=O)(=O)c3ccccc3)nc2C)cc1", "inhibition": "2.55% (inactive)"}
{"smiles": "CC(=O)c1cccc(NC(=O)CSc2nc3ccccc3c(=O)n2CCCN2CCOCC2)c1", "inhibition": "8.56% (inactive)"}
{"smiles": "COc1ccc(CNC(=O)C(C)Sc2nc3ccccc3c(=O)n2CCCN2CCOCC2)cc1", "note": "(stereo unspecified)", "inhibition": "0.34% (inactive)"}
{"smiles": "c1ccc(-c2nnnc3ccccc23)cc1", "inhibition": "0.46% (inactive)"}
{"smiles": "Cc1ccc2nnnc(-c3ccccc3)c2c1", "inhibition": "0.17% (inactive)"}
{"smiles": "COC(c1ccccc1)c1nc2ccccc2[nH]c1=O", "note": "(stereo unspecified)", "inhibition": "0.57% (inactive)"}
{"smiles": "O=C(CCCSc1nc2ccccc2[nH]1)Nc1ccccc1", "inhibition": "inactive"}
{"smiles": "COc1cc(NC(=S)NC(=O)c2c(OC)cccc2OC)ccc1NC(=O)c1cccs1", "inhibition": "3.81% (inactive)"}
{"smiles": "COc1cc(NC(=S)NC(=O)c2cc(C)cc(C)c2)ccc1NC(=O)c1cccs1", "inhibition": "8.93% (inactive)"}
{"smiles": "Cc1ccc(Cl)cc1Nc1nc(N2CCOCC2)nc(N2CCOCC2)n1", "inhibition": "inactive"}
{"smiles": "Cc1ccc(O)c(C(=O)CC(=O)c2ccc(C(C)(C)C)cc2)c1", "inhibition": "2.3% (inactive)"}
{"smiles": "Cc1ccc(C(=O)CC(=O)c2cccc(F)c2)c(O)c1", "inhibition": "1.73% (inactive)"}
{"smiles": "O=C(CC(=O)c1ccccc1O)c1cccc(F)c1", "inhibition": "2.48% (inactive)"}
{"smiles": "CC(C)(C)c1ccc(C(=O)CC(=O)c2cc(Cl)ccc2O)cc1", "inhibition": "1.44% (inactive)"}
{"smiles": "CCN(CC)C(=O)Cn1cc(S(=O)(=O)CC(=O)N2CCOCC2)c2ccccc21", "inhibition": "1.34% (inactive)"}
{"smiles": "CCc1cccc(CC)c1-n1c(SCc2cc(=O)n3ccsc3n2)nnc1-c1cccnc1", "inhibition": "inactive"}
{"smiles": "CN(C(=O)COC(=O)/C=C/c1ccc(S(=O)(=O)N2CCc3ccccc32)cc1)C1CCS(=O)(=O)C1", "note": "(stereo unspecified)", "inhibition": "0.84% (inactive)"}
{"smiles": "CC(CCc1ccccc1)OS(N)(=O)=O", "note": "(stereo unspecified)", "inhibition": "0.425% [measured here: 10K pilot screen inhibition, stronger effect = higher value]", "outcome": "inactive"}
{"smiles": "OC(COc1ccc(CNCCc2ccccc2F)cc1)CN1CCCCC1", "note": "(stereo unspecified)", "inhibition": "4.19% (inactive)"}
{"smiles": "Cc1n[nH]c(C)c1CCNCc1ccc(OCC(O)CN2CCCCC2)cc1", "note": "(stereo unspecified)", "inhibition": "0.96% (inactive)"}
{"smiles": "N/C(=N\\OCc1ccc([N+](=O)[O-])cc1)c1ccccn1", "inhibition": "0.33% (inactive)"}
{"smiles": "CC(=O)Nc1ccccc1C(=O)OCC(=O)c1ccccc1Cl", "inhibition": "0.205% [measured here: 10K pilot screen inhibition, stronger effect = higher value]", "outcome": "inactive"}
{"smiles": "CNC(=S)NCc1ccc2[nH]c3c(c2c1)CCCC3", "inhibition": "0.13% (inactive)"}
{"smiles": "CC(C)CC(=O)NCc1ccc2[nH]c3c(c2c1)CCCC3", "inhibition": "1.23% (inactive)"}
{"smiles": "CC(C)C[C@H]1CNC(=S)N1CC1CCN(CCCCc2ccccc2)CC1", "inhibition": "inactive"}
{"smiles": "COc1cccc(N2C(=O)C3CCCN3C2c2cccs2)c1", "note": "(stereo unspecified)", "inhibition": "1.22% (inactive)"}
{"smiles": "O=C1C2CCCN2C(c2cccs2)N1c1ccc(F)cc1", "note": "(stereo unspecified)", "inhibition": "inactive"}
{"smiles": "CC(=O)Nc1ccc(S(=O)(=O)N(C)c2ccc(OCC(=O)Nc3ccccc3C(C)=O)cc2)cc1", "inhibition": "11% (inactive)"}
{"smiles": "CN(c1ccc(OCC(=O)Nc2cc(Cl)ccc2C(=O)O)cc1)S(=O)(=O)c1ccc(F)cc1", "inhibition": "1.87% (inactive)"}
{"smiles": "CC(C)CN(C(=O)COc1ccc(C(C)(C)C)cc1)C1CCS(=O)(=O)C1", "note": "(stereo unspecified)", "inhibition": "12.2% (inactive)"}
{"smiles": "CN(C)N=Nc1nc2c([nH]1)c(=O)n(C)c(=O)n2C", "inhibition": "1.78% (inactive)"}
{"smiles": "CN(C)N=Nc1nc2c(c(=O)n(C)c(=O)n2C)n1C", "inhibition": "inactive"}
{"smiles": "CN(C(=O)c1cccc(NC(=O)Cc2ccc(NC(=O)C3CCN(C(=O)C4CC4)CC3)cc2)c1)C1CCCCC1", "inhibition": "0.89% (inactive)"}
{"smiles": "O=C(CSc1nccn1-c1ccc(Cl)cc1)NCc1ccc2c(c1)OCO2", "inhibition": "3.2% (inactive)"}
{"smiles": "CCOC(=O)Cc1nnc(Nc2cccc(O)c2)c2ccccc12", "inhibition": "4.42% (inactive)"}
{"smiles": "O=C(Cc1c(Cl)cccc1Cl)OCc1ccccn1", "inhibition": "1.24% (inactive)"}
{"smiles": "O=C(CN(CC1CCCO1)C(=O)CNS(=O)(=O)c1ccc(Cl)cc1)NCc1ccc(F)cc1", "note": "(stereo unspecified)", "inhibition": "3.94% (inactive)"}
{"smiles": "COc1cc2nc(N3CCN(C(=O)c4ccco4)CC3)nc(N)c2cc1OC", "inhibition": "23.2% (inactive)"}
{"smiles": "COc1cc2nc(N3CCN(c4cc(C)ccc4C)CC3)nc(N)c2cc1OC", "inhibition": "inactive"}
{"smiles": "COC(=O)C1CCN(C(=O)COC(=O)CC(NC(N)=O)c2ccc(Cl)cc2)CC1", "note": "(stereo unspecified)", "inhibition": "1.27% (inactive)"}
{"smiles": "CSc1nnc2c(n1)OC(c1ccc(C(=O)O)cc1)N(C(C)=O)c1ccccc1-2", "note": "(stereo unspecified)", "inhibition": "0.04% (inactive)"}
{"smiles": "COc1ccc(NC(=O)c2ccco2)c([N+](=O)[O-])c1", "inhibition": "inactive"}
